Inconclusive results are not listed. Calls of active or inactive are those of the source. Rule for the calls, unless noted: active = hit-call score of the fitted dose curve at least 0.9, where 1 is the maximum; inactive = score below 0.9.
Assays:
[1] = read-out: Nuclear factor erythroid 2-related factor 2 (Homo sapiens) (UniProt Q16236); assay: LTEA_HepaRG_NFE2L2: Life Technologies and Expression Analysis (LTEA) Assay for Nuclear factor erythroid 2-related factor 2 (NFE2L2) Transcription Factor using HepaRG (AID 2283527); settings: mRNA level, 48 h; actives raise or lower the signal;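 note: TaqMan qRT-PCR transcript level normalised to ACTB GAPDH and POLR2A housekeeping genes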
Outline: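 Differentiated human HepaRG cells, serum-free induction medium, exposed 48 h in duplicate to eight half-log concentrations up to 100 uM in 0.5% DMSO. NFE2L2 mRNA by Fluidigm TaqMan qRT-PCR, normalised to ACTB, GAPDH, POLR2A; bidirectional change versus DMSO.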

[2] = read-out: succinate dehydrogenase complex iron sulfur subunit B (SDHB), SDHB (gene 6390); assay: LTEA_HepaRG_SDHB: Life Technologies and Expression Analysis (LTEA) Assay for succinate dehydrogenase complex iron sulfur subunit B (SDHB) using HepaRG (AID 2283528); settings: mRNA level, 48 h; actives raise or lower the signal
Outline: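 Readout is SDHB transcript level by qRT-PCR, normalised to three housekeeping genes and fitted bidirectionally against 0.5% DMSO vehicle. Human HepaRG cells were treated for 48 h at up to 100 uM.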

[3] = read-out: Signal transducer and activator of transcription 3 (Homo sapiens) (UniProt P40763); assay: LTEA_HepaRG_STAT3: Life Technologies and Expression Analysis (LTEA) Assay for Signal transducer and activator of transcription (STAT3) using HepaRG (AID 2283529); settings: mRNA level, 48 h; actives raise or lower the signal
Outline: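 Differentiated HepaRG cells, serum-free induction medium, dosed 48 h in duplicate, 8 half-log concentrations from 100 uM in 0.5% DMSO. STAT3 mRNA by qRT-PCR, normalised to ACTB, GAPDH, POLR2A; bidirectional fit versus DMSO.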

[4] = read-out: solute carrier (SLCO1B1), SLCO1B1 (gene 10599); assay: LTEA_HepaRG_SLCO1B1: Life Technologies and Expression Analysis (LTEA) Assay for solute carrier (SLCO1B1) using HepaRG (AID 2283530); settings: mRNA level, 48 h; actives raise or lower the signal
Outline: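 Gain or loss of SLCO1B1 mRNA is fitted against the 0.5% DMSO vehicle in human HepaRG liver cells treated 48 h at up to 100 uM in half-log steps. Expression comes from qRT-PCR normalized to endogenous controls.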

[5] = read-out: sulfotransferase 2A1 (SULT2A1), SULT2A1 (gene 6822); assay: LTEA_HepaRG_SULT2A1: Life Technologies and Expression Analysis (LTEA) Assay for sulfotransferase 2A1 (SULT2A1) using HepaRG (AID 2283531); settings: mRNA level, 48 h; actives raise or lower the signal
Outline: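 Cells were plated and cultured 48 h, switched to serum-free induction medium, then dosed in duplicate for 48 h (8 concentrations, max 100 uM). RNA was isolated and SULT2A1 expression measured by qRT-PCR; gain or loss of signal fitted relative to DMSO.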

[6] = read-out: Transforming Growth Factor (TGFA), TGFA (gene 7039); assay: LTEA_HepaRG_TGFA: Life Technologies and Expression Analysis (LTEA) Assay for Transforming Growth Factor (TGFA) using HepaRG (AID 2283532); settings: mRNA level, 48 h; actives raise or lower the signal
Outline: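 Differentiated HepaRG cells exposed 48 hours in serum-free induction medium, 0.5% DMSO vehicle, 8-point half-log series from 100 uM, in duplicate. TGFA mRNA by TaqMan qRT-PCR, normalised to ACTB, GAPDH, POLR2A; bidirectional fit versus DMSO.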

[7] = read-out: TIMP1, TIMP1 (gene 7076); assay: LTEA_HepaRG_TIMP1: Life Technologies and Expression Analysis (LTEA) Assay for TIMP1 using HepaRG (AID 2283534); settings: mRNA level, 48 h; actives raise or lower the signal
Outline: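 We dosed human liver HepaRG cultures for 48 hours with up to 100 uM test chemical and measured TIMP1 expression by qRT-PCR. Activity in either direction is fitted relative to the 0.5% DMSO vehicle.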

[8] = read-out: Tumor necrosis factor receptor 1 (TNFRSF1A), TNFRSF1A (gene 7132); assay: LTEA_HepaRG_TNFRSF1A: Life Technologies and Expression Analysis (LTEA) Assay for Tumor necrosis factor receptor 1 (TNFRSF1A) using HepaRG (AID 2283535); settings: mRNA level, 48 h; actives raise or lower the signal
Outline: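 Expression of TNFRSF1A in human HepaRG liver cells was measured by qRT-PCR 48 h after chemical dosing (maximum 100 uM). Bidirectional curve fitting used 0.5% DMSO as baseline.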

[9] = read-out: Thyroid Hormone Responsive (THRSP), THRSP (gene 7069); assay: LTEA_HepaRG_THRSP: Life Technologies and Expression Analysis (LTEA) Assay for Thyroid Hormone Responsive (THRSP) using HepaRG (AID 2283536); settings: mRNA level, 48 h; actives raise or lower the signal
Outline: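 Differentiated HepaRG cells treated 48 h in serum-free induction medium with 8 half-log concentrations up to 100 uM (0.5% DMSO), duplicates. THRSP mRNA by TaqMan qRT-PCR normalised to ACTB, GAPDH, POLR2A; bidirectional fit versus DMSO.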

[10] = read-out: Cellular tumor antigen p53 (Homo sapiens) (UniProt P04637); assay: LTEA_HepaRG_TP53: Life Technologies and Expression Analysis (LTEA) Assay for Tumor Protein P53 (TP53) using HepaRG (AID 2283537); settings: mRNA level, 48 h; actives raise or lower the signal
Outline: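 Read-out is TP53 transcript level by microfluidic qRT-PCR, normalised to three housekeeping genes and fitted bidirectionally against DMSO. Human HepaRG cells received compounds for 48 h, highest concentration 100 uM.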

[11] = read-out: UDP glucuronosyltransferase (UGT1A1), UGT1A1 (gene 54658); assay: LTEA_HepaRG_UGT1A1: Life Technologies and Expression Analysis (LTEA) Assay for UDP glucuronosyltransferase (UGT1A1) using HepaRG (AID 2283538); settings: mRNA level, 48 h; actives raise or lower the signal
Outline: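 Readout is UGT1A1 transcript level by qRT-PCR, normalized to three housekeeping genes, after 48 h chemical treatment of HepaRG cells. Concentrations ran from 100 uM down in half-log steps with 0.5% DMSO, and gain or loss relative to DMSO was fitted.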

[12] = read-out: UDP glucuronosyltransferase (UGT1A6), UGT1A6 (gene 54578); assay: LTEA_HepaRG_UGT1A6: Life Technologies and Expression Analysis (LTEA) Assay for UDP glucuronosyltransferase (UGT1A6) using HepaRG (AID 2283539); settings: mRNA level, 48 h; actives raise or lower the signal
Outline: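 Endpoint is UGT1A6 transcript induction or loss in a human liver cell line, quantified by TaqMan qRT-PCR 48 h after dosing. Concentrations ran from 100 uM downward in half-log steps in 0.5% DMSO; activity was fitted in both directions versus vehicle.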

[13] = TOX21_p53_BLA_p2_viability: Viability Assessment in the Tox21 HCT-116 p53 Agonism Beta-lactamase Assay, Phase 2 (AID 2283591; active = hit-call score of the fitted dose curve at least 0.9, where 1 is the maximum;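 note: compound exposure lasted 16 h at 37 °C; actives lower the ATP signal meaning cytotoxicity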)
Outline: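 HCT116 p53-bla cells, 4000/well, dosed after 5 h plating (217-fold dilution of DMSO stocks) and incubated 16 h at 37C. Viability taken as cellular ATP by CellTiter-Glo luminescence after 30 min RT; signal loss marks cytotoxicity.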

[14] = biological target: Cellular tumor antigen p53 (Homo sapiens) (UniProt P04637); assay: TOX21_p53_BLA_p2_ratio: Tox21 HCT-116 p53 Agonism Beta-lactamase Assay, Ratio, Phase 2 (AID 2283592; active = hit-call score of the fitted dose curve at least 0.9, where 1 is the maximum)
Sequence of Cellular tumor antigen p53 (Homo sapiens) (P04637 whole entry, looked up): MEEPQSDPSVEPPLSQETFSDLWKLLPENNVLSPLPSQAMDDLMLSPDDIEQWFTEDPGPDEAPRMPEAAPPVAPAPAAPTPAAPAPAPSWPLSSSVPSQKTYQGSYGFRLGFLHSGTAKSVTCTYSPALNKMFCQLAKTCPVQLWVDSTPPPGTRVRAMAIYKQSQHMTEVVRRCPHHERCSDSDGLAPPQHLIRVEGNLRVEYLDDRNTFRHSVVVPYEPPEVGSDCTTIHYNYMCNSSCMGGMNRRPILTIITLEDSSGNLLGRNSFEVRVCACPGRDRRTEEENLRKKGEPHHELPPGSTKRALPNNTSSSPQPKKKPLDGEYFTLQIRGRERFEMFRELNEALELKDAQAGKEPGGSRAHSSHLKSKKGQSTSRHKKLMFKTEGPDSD
Outline: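 An inducible beta-lactamase reporter in HCT116 cells signals p53 pathway activation. After 16 h chemical exposure at 37C, cells load CCF4-AM substrate for 2 h at room temperature; activity is the cleaved/uncleaved emission ratio relative to DMSO.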

[15] = biological target: Cellular tumor antigen p53 (Homo sapiens) (UniProt P04637); assay: TOX21_p53_BLA_p3_ratio: Tox21 HCT-116 p53 Agonism Beta-lactamase Assay, Ratio, Phase 3 (AID 2283596; active = hit-call score of the fitted dose curve at least 0.9, where 1 is the maximum)
Outline: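 HCT116 p53-bla cells (4000/well) given compound in DMSO (217-fold dilution) after 5 h, incubated 16 h at 37C. CCF4-AM substrate 2 h at room temperature; 460/530 nm emission ratio, gain fitted against DMSO.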

[16] = read-out: Transforming Growth Factor (TGFB1), TGFB1 (gene 7040); assay: LTEA_HepaRG_TGFB1: Life Technologies and Expression Analysis (LTEA) Assay for Transforming Growth Factor (TGFB1) Transporter using HepaRG (AID 2283533); settings: mRNA level, 48 h; actives raise or lower the signal
Outline: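 Expression change of TGFB1 in human HepaRG cells is measured after a 48 h chemical exposure, up to 100 uM in 0.5% DMSO vehicle. Curves are fitted in both directions relative to the DMSO baseline.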

[17] = LTEA_HepaRG_LDH_cytotoxicity: Cytotoxicity Assessment in the Life Technologies and Expression Analysis (LTEA) Assay (AID 2283563; active = hit-call score of the fitted dose curve at least 0.9, where 1 is the maximum)
Outline: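 Human HepaRG hepatic cells are treated with test chemicals for 48 h at up to 100 uM in 0.5% DMSO. Cytotoxicity is scored from medium LDH against the vehicle control.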

[18] = read-out: X-box binding protein 1 (XBP1), XBP1 (gene 7494); assay: LTEA_HepaRG_XBP1: Life Technologies and Expression Analysis (LTEA) Assay for X-box binding protein 1 (XBP1) using HepaRG (AID 2283540); settings: mRNA level, 48 h; actives raise or lower the signal
Outline: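 Human HepaRG monolayers receive test chemical for 48 h across an eight-point half-log series starting at 100 uM. XBP1 mRNA gain or loss is scored against DMSO by qRT-PCR.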

[19] = TOX21_p53_BLA_p3_viability: Viability Assessment in the Tox21 HCT-116 p53 Agonism Beta-lactamase Assay, Phase 3 (AID 2283593; active = hit-call score of the fitted dose curve at least 0.9, where 1 is the maximum;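 note: cells exposed to compound for 16 h before reading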)
Outline: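 HCT116 cells, 4000/well, dosed 5 h after plating by pin transfer (217-fold dilution from DMSO stock) and incubated 16 h at 37C, 5% CO2. Viability read as ATP luminescence with CellTiter-Glo after 30 min at room temperature.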

[20] = ATG_XTT_Cytotoxicity: Cytotoxicity Assessment in the Attagene TRANS-FACTORIAL HepG2 Assay (AID 2283584; active = hit-call score of the fitted dose curve at least 0.9, where 1 is the maximum)
Outline: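 Transfect HepG2 with GAL4-UAS reporter units, dose compound, incubate 24 h, then measure viable cell number by XTT. Fit concentration response against DMSO baseline.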

Measured: AC50

Sequence of Signal transducer and activator of transcription 3 (Homo sapiens) (P40763 whole entry, looked up): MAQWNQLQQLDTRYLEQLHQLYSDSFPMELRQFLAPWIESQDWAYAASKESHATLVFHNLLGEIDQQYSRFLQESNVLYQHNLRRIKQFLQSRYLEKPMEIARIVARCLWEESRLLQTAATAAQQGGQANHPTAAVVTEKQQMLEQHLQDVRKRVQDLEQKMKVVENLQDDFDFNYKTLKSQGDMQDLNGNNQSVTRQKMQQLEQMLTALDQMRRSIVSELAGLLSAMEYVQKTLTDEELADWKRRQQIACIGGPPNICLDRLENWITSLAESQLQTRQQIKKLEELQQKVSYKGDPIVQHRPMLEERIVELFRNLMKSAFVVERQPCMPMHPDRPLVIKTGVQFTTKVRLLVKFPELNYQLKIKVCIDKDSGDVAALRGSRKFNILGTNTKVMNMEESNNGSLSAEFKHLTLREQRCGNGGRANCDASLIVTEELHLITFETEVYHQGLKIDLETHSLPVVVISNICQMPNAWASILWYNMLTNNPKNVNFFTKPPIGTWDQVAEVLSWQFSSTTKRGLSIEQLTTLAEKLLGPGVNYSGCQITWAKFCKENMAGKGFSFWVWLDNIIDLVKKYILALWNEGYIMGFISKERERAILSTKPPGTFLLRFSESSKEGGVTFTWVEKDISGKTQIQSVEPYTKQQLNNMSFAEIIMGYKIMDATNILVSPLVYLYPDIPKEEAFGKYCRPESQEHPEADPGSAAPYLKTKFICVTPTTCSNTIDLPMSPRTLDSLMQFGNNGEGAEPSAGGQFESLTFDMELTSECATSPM
Sequence of Nuclear factor erythroid 2-related factor 2 (Homo sapiens) (Q16236 whole entry, looked up): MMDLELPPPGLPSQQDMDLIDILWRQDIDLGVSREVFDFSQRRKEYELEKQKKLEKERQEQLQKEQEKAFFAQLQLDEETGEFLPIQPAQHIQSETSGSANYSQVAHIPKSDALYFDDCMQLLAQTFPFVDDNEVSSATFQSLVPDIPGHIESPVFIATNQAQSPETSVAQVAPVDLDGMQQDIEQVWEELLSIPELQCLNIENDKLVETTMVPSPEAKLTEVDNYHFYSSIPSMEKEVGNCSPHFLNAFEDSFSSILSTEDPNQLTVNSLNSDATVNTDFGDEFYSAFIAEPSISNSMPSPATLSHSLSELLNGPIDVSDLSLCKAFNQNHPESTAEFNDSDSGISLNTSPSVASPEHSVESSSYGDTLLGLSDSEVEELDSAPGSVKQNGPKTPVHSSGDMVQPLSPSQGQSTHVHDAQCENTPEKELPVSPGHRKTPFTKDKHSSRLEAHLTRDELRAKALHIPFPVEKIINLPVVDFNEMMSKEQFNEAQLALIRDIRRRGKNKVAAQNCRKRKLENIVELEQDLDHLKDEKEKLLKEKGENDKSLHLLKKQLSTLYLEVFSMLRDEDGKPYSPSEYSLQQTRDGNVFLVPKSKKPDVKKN

CCCSP(=O)(OCC)Oc1ccc(Br)cc1Cl (stereo not drawn)
active: [11] 15.1 µM
not listed: [16] | [17] | [18] | [19] | [20]
inactive: all other assays above

CCCOc1nn(C(=O)NS(=O)(=O)c2ccccc2C(=O)OC)c(=O)n1C
not listed: [2] | [13] | [14] | [15] | [18] | [19] | [20]
inactive: all other assays above

CC1=NNC(=O)N(/N=C/c2cccnc2)C1
active: [9] 12.9 µM
not listed: [13] | [16] | [19] | [20]
inactive: all other assays above

CCCSP(=O)(OCC)SCCC
active: [11] 22.8 µM
not listed: [10] | [13] | [14] | [15] | [18] | [19] | [20]
inactive: all other assays above

CC(Oc1cccc(Cl)c1)C(=O)O (stereo not drawn)
active: [11] 10.1 µM
not listed: [13] | [17] | [19] | [20]
inactive: all other assays above

Nc1nc(N)nc(NC2CC2)n1
not listed: [16] | [17] | [18] | [20]
inactive: all other assays above

Nc1c(Cl)cc([N+](=O)[O-])cc1Cl
inactive: [1] | [6] | [18] | [20]
active: [2] 50 µM | [3] 25 µM | [4] 50 µM | [5] 50 µM | [7] 74 µM | [8] 74.1 µM | [9] 42.3 µM | [11] 11.4 µM | [12] 78.1 µM

CC(C1CC1)C(O)(Cn1cncn1)c1ccc(Cl)cc1 (stereo not drawn)
active: [3] 0.389 µM | [9] 28.1 µM
not listed: [14] | [17] | [18] | [20]
inactive: all other assays above

From PubChem BioAssay (EPA / NIEHS)
